# Bioassay records as filed in PubChem.
# CSC inhib: cancer stem cell inhibition; cancer stem cell-like cells viability, luminescence; inhibition, % at 7.5 µM; 300,000 tested, 1.1% active; AID 2717; in the data active = inhibition above about 75%; inconclusive = no clear call, values can overlap the other calls; tested in HMLE shEcad cells
# Mdm2-MdmX inh: human Mdm2/MdmX binding inhibition. inhibition, % at 8 µM. O15151+Q00987. 330,000 tested, 3% active. SaOS-2 split-luciferase Mdm2/MdmX complementation, luminescence;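 active = inhibition of at least 50% at 8 µM in the primary screen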
# Target sequence (O15151 whole entry, looked up): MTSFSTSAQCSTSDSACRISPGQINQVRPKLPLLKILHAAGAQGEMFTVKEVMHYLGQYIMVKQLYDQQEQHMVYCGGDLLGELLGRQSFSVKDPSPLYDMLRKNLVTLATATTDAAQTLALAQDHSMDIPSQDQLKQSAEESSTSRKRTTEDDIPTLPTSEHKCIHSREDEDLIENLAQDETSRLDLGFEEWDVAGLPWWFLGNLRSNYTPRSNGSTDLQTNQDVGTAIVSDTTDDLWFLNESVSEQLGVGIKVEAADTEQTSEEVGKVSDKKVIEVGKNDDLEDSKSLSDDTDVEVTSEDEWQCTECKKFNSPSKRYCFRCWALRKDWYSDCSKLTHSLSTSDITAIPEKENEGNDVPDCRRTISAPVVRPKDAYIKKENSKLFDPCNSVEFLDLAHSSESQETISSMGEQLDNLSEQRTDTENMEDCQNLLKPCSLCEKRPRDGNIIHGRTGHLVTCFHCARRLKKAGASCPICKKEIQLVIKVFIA
# Target sequence (Q00987 whole entry, looked up): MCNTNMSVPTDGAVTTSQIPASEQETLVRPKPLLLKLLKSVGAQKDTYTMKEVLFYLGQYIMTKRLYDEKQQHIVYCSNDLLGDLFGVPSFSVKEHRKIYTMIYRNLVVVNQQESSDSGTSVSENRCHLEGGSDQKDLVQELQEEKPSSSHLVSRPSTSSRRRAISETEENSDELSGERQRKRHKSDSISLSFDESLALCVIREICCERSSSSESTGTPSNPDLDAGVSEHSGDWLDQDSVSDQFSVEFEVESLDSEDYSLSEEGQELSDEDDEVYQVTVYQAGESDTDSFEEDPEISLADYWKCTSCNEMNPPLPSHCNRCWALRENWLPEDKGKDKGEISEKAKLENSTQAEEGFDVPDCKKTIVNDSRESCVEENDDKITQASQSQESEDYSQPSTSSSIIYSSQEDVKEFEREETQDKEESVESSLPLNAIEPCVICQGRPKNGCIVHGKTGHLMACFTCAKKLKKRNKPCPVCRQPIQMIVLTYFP
# Beta apoptosis: beta cell apoptosis inhibition; protection from apoptosis, % (test concentration not listed); INS-1E cytokine-induced death, ATP luminescence, 48 h; percent of positive-control rescue, neutral wells zero; 300,000 tested, 0.8% active;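 active = Every replicate reaches about 75%, or at least half do and their mean reaches it too, limit read from the data; inconclusive = At least half of replicates reach the limit but their mean does not; inactive = Under half of replicates reach the limit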;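 note: 0% = cytokine-treated negative control wells and 100% = positive control rescue; higher means more ATP so stronger rescue from cytokine killing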
# Calb FLC: C. albicans growth modulation with fluconazole. 300,000 tested, 0.57% active. C. albicans CaCi-2 (fluconazole-resistant clinical isolate) + fluconazole, Alamar Blue growth, 48 h. AID 1979. growth inhibition, % (no concentration beside the values);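 active = growth inhibition above about 58% in most replicates, limit read from the data, passing the limit was not always enough; inconclusive = exactly half the replicates above a set limit; inactive = most replicates below a set limit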;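 note: all wells also contain fluconazole at 8 µg/ml as a sub-toxic cotreatment; 0% = median of DMSO wells and 100% = median of geldanamycin control wells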
# MPTP inh: permeability transition pore inhibition | isolated mouse mitochondria, Ca2+ swelling absorbance, 30 min | inhibition, % at 10 µM | 360,000 tested, 1.4% active;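 active = inhibition of 50% or more, scaled per plate between neutral and stimulator controls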;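 note: 0% = DMSO wells given calcium and 100% = 1 mM EGTA wells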
# Mdm2-MdmX conf: confirmation of human Mdm2/MdmX interaction inhibitors; shares compounds with Mdm2-MdmX inh; Mdm2-MdmX binding, luminescent assay; inhibition, % at 8 µM; 10,000 tested, 55% active; in the data active = inhibition above about 40%
# Full FLuc ctr: counter-screen for Mdm2/MdmX inhibitors: full-length luciferase; inhibition, % at 8 µM; shares compounds with Mdm2-MdmX inh; AID 504607; SaOS-2 full-length luciferase counterscreen, luminescence; 6,200 tested, 77% active;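 active = mean inhibition at 8 µM reaching about 37%, which flags the compound as non-specific, limit read from the data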;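 note: p53-null SaOS-2 cells with luciferase driven by a doxycycline-inducible promoter; compound on cells about two nights before reading with doxycycline added after day one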
# * marks the source's active call; other numbers are inactive results; ? = inconclusive; / = not tested or not shown; ! = a repeat was not active. In the library only some 4.8% were active in any assay of this set; here they are far more common.
SMILES,CSC inhib,Mdm2-MdmX inh,Beta apoptosis,Calb FLC,MPTP inh,Mdm2-MdmX conf,Full FLuc ctr
Cc1cc(C)n(CC(O)Cn2c3ccc(Cl)cc3c3cc(Cl)ccc32)c(=O)n1 (configuration not stated),18.7,23.8,17.5,9.6,-0.2,/,/
Cc1cc(C)n(-c2ccc(C(=O)Nc3ccc(C)c(S(=O)(=O)N4CCOCC4)c3)cc2)n1,2.6,32.9,3.5,5.5,12.9,/,/
O=C(Nc1ccc(N2CCN(C(=O)c3cccs3)CC2)cc1)c1ccc([N+](=O)[O-])o1,100.0*,72.0*,-10.4,?,0.1,80.0*,38.6*
CCCC(=O)N(Cc1cc(=O)[nH]c2ccccc12)c1cccc(C)c1,-16.6,-4.8,4.2,0.6,-0.4,/,/
Oc1c(N=NC(=S)Nc2ccccc2F)c2ccccc2n1Cc1ccccc1F,/,64.0*,45.9,10.1,0.5,48.1*,46.3*
COC(=O)c1cc(=O)n(Cc2ccc(OC)c(OC)c2)c(=Nc2ccc(F)cc2)s1,96.9*,76.1*,-14.9,9.6,1.6,33.0,97.7*
CCCCn1c(O)c2n(c1=O)Cc1ccccc1N=C2c1ccccc1,/,/,/,/,1.6,/,/
Cc1ccccc1C(=O)N1CCN(c2ccc(NC(=O)CSc3ccc(Cl)cc3)cc2)CC1,24.8,60.7*,9.0,-10.4,1.1,48.9*,41.8*
CCCCCOc1ccc(/C=C/c2c([N+](=O)[O-])c(=O)n(C)c(=O)n2C)cc1,31.9,43.2,10.8,-10.5,0.8,/,/
CC(C)C[C@H]1CN(CCCC[C@H]2CNC(=O)C(=O)N2Cc2ccccc2)C(=O)C(=O)N1CC1CCCCC1,/,/,/,/,-2.2,/,/
CN(C)CCCn1c(=O)n(CCc2ccccc2)c(=O)c2c3c(sc21)CCCCC3,3.5,77.0*,/,1.5,-7.5,32.0,/
O=C(COc1ccccc1)NC(=S)Nc1ccc2c3c(cccc13)CC2,12.3,26.6,0.0,-18.7,-1.0,/,/
O=C(Nc1nc2c(F)cccc2s1)c1ccco1,-4.0,-113.4,7.1,3.5,0.1,/,/
Oc1c(CNc2ccccc2)cc(COCc2ccccc2)c2cccnc12,/,70.5*,/,/,0.0,44.8*,79.0*
CC(C)C[C@H](NC(=O)c1[nH]cnc1C(=O)N[C@@H](C)C(=O)OC(C)(C)C)C(=O)OC(C)(C)C,-1.4,63.1*,2.7,19.9,0.1,11.7,/
Nc1ccc(C(=O)n2c3ccccc3c3ccccc32)cc1,17.5,60.4*,10.3,-6.3,0.9,57.5*,62.6*
Cc1ccccc1-c1cnc(C(O)c2ccc(F)cc2C)[nH]1 (configuration not stated),/,/,/,/,4.2,/,/
O=C(C1=C[C@@H](c2ccccc2)C[C@@H](OCc2ccc(CO)cc2)O1)N1CCN(Cc2ccc3c(c2)OCO3)CC1,45.1,51.9*,5.5,-14.1,-1.0,47.8*,69.3*
COc1ccccc1NC(=O)c1c(N=Cc2cccc([N+](=O)[O-])c2)cnn1C,-4.7,41.9,12.2,-0.3,5.0,/,/
CC(=O)/C(C#N)=C1\NC(=O)C(Cc2ccc(C)c(Cl)c2)S1 (configuration not stated),45.4,79.4*,-5.7,5.9,17.6,78.1*,31.8
CCOC(=O)c1ccc(CC2S/C(=C(\C#N)C(C)=O)NC2=O)cc1 (configuration not stated),11.9,4.3,-0.8,1.4,0.8,/,/
Nc1nc(Cl)nc2c1ncn2C1CC(O)C(CO)O1 (configuration not stated),73.8,80.7*,36.5,8.5,-1.9,77.1*,25.6
O=C(NC1CCCCC1)C(c1cccnc1)N(C(=O)CCl)c1cccc(Cl)c1 (configuration not stated),31.0,100.2*,0.4,-2.2,5.1,99.8*,52.7*
CC(=O)S[C@@H]1CC2=CC(=O)CC[C@]2(C)[C@H]2CC[C@@]3(C)[C@@H](CC[C@@]34CCC(=O)O4)[C@H]12,-1.8,56.5*,-3.3,/,-1.4,35.5,/
COc1cc2c3nnc(-c4ccc(F)cc4)c-3cn(Cc3cccc(C)c3)c2cc1OC,17.6,96.5*,23.3,-3.5,1.5,99.2*,86.9*
SMILES,CSC inhib,Mdm2-MdmX inh,Beta apoptosis,Calb FLC,MPTP inh,Mdm2-MdmX conf,Full FLuc ctr
O=c1[nH]c(=O)n([C@H]2C[C@H](O)[C@@H](CO)O2)cc1C(F)(F)F,71.2,59.6*,5.1,/,0.6,51.9*,55.6*
Cc1nn(Cc2ccccc2)c(C)c1/C=N/NC(=O)c1ccccc1O,-11.2,22.6,0.2,-11.8,0.9,/,/
Cc1c(C(=O)NCCC2=CCCCC2)oc2ccc(S(=O)(=O)N3CCOCC3)cc12,16.0,53.8*,14.2,/,2.6,34.5,/
O=c1ccn([C@@H]2O[C@H](CNCc3cccn3-c3nccs3)[C@@H](O)[C@H]2O)c(=O)[nH]1,/,/,/,/,-1.8,/,/
Clc1ccc(-c2cn(-c3ccc(Cl)cc3)c3[n+]2CCCCC3)cc1,-11.5,36.6,30.4,-18.6,2.1,/,/
Cc1c(C(=O)Nc2cccc(Cl)c2)c2ccccn2c1CCc1ccncc1,/,/,/,11.3,24.8,/,/
Cc1ccc(NC(=S)N(CCCN2CCCC2)Cc2cccn2Cc2ccc(Cl)cc2)cc1Cl,143.8*,75.7*,7.2,-4.8,6.6,39.5,57.9*
COc1ccc(-c2cc(-c3ccccc3)c(C#N)c(S(C)=O)n2)cc1 (configuration not stated),24.4,81.0*,-6.0,10.6,0.3,20.9,/
Cc1ccc(S(=O)(=O)/N=C2\C=C(Nc3ccc(O)cc3)C(=O)c3ccccc32)cc1,132.5*,95.1*,119.9*,/,10.1,89.2*,4.6
C=CC[C@H](CC(=O)N(CCO)Cc1ccccc1)C(=O)NCCOC(=O)[C@@H](CC=C)CC(=O)OC(C)(C)C,4.0,21.3,-2.7,/,-0.7,/,/
COc1ccc(CCn2c(SCC(=O)Nc3cc(C)on3)nc3ccccc3c2=O)cc1OC,-10.1,58.8*,-11.3,3.3,2.5,24.5,/
Cc1ccnc(NC(=O)CSc2nnc3c(n2)[nH]c2ccccc23)c1,17.7,55.1*,-19.0,20.9,/,56.0*,98.9*
CCCCCn1c(N)c(-c2nc3ccccc3o2)c2c([N+](=O)[O-])nn(CC)c(=O)c21,2.3,33.5,38.9,0.8,23.3,/,/
CC(C)Cc1ccc(CN2CCCC(NC(=O)c3cnc4ccccn4c3=O)C2)cc1 (configuration not stated),-1.8,60.0*,-7.3,-7.9,2.0,19.6,/
COc1ccc(-c2oc3ncn(CCN4CCOCC4)c(=N)c3c2-c2ccc(OC)cc2)cc1,43.4,57.3*,48.3,42.6,-2.6,38.0,49.4*
CN(c1cccc(NC(=O)CN2C(=O)c3ccccc3S2(=O)=O)c1)S(C)(=O)=O,-17.2,51.1*,-3.1,-3.5,-2.0,38.6,81.9*
COc1ccc(C(=O)/C=C2/C(=O)Nc3ccccc32)cc1,?,43.5,1.6,10.2,1.0,/,/
CC1(C)C2CC[C@]3(C)C(CC=C4[C@@H]5C[C@@](C)(CO)[C@@H](O)C[C@]5(C(=O)O)CC[C@]43C)[C@@]2(C)CC[C@@H]1O (some centres not stated),-12.9,-5.6,-4.3,1.0,-1.4,/,/
COc1ccc(NC(=O)C2(C)CCCN(C(C)C)C2)cc1OC (configuration not stated),/,/,/,/,0.2,/,/
COCCN=c1scc(-c2cc(OC)c(OC)c(OC)c2)n1/N=C/c1c(C)[nH]c2ccccc12,114.9*,58.7*,3.9,22.2,4.1,18.6,/
O=C(CN1CCN(Cc2ccccc2)CC1)Nc1ccc([N+](=O)[O-])cc1C(=O)Nc1ccccc1F,9.9,53.9*,1.1,23.5,0.8,30.4,/
